About 83,000 compounds went through this panel and 20% of them were active in at least one assay; those are over-represented in the sample as a whole.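 Testing used 96-well plates and a 48-hour single-concentration exposure. Example: -40 means 40% of the starting cells died.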 Unmarked numbers belong to inactive results. Activity calls are given as the source filed them. How the source made its calls: active means growth percent below 10; inactive means the rest.
Legend:
Test in all cases: NCI-60 one-dose screen, 48 h (100 = growth as untreated, 0 = no growth, -100 = all killed)
Conditions in all cases: 10 µM unless noted
[1] = tested on: SR leukemia
[2] = tested on: RPMI-8226 leukemia
[3] = tested on: OVCAR-5 ovarian
[4] = tested on: OVCAR-4 ovarian
[5] = tested on: SK-OV-3 ovarian
[6] = tested on: IGROV1 ovarian
[7] = tested on: OVCAR-3 ovarian
[8] = tested on: HS 578T breast
[9] = tested on: NCI/ADR-RES ovarian
[10] = tested on: OVCAR-8 ovarian

SMILES | growth [1] | growth [2] | growth [3] | growth [4] | growth [5] | growth [6] | growth [7] | growth [8] | growth [9] | growth [10]
Cc1ccc(C(=O)N/N=C/c2cccc(Oc3ccccc3)c2)cn1 | 48.6% | 89.5% | 93.1% | 86.7% | 80% | 24% | 35.7% | 50.8% | 19.8% | 
Cc1nc(NC(=O)COc2ccc(/C=C3\Cc4ccc(Cl)cc4C3=O)cc2)sc1C | 93.2% | 103% | 105% | 113% | 114% | -69.8% (active) | 105% | 139% | 96.3% | 
CCCCCCNC(=O)Oc1ccc(/C(=C(\C)c2ccc(OC)cc2)c2ccc(OCCN3CCCCC3)cc2)cc1 | 0.84% (active) | 44.7% | 82.6% | 63.1% | 70% | 53.8% | 80.9% | 65.7% | 75.8% | 
COc1ccc(CN2c3ccccc3CCc3ccccc32)cc1F | 11.6% | 8.72% (active) | 40.7% | 42% | 38.4% | 51.7% | -41.7% (active) | 30.2% | 11.1% | 
Cc1nc2nc(SCC(=O)O)[nH]c2c(=O)[nH]1 | 115% | 96.9% | 104% | 131% | 103% | 101% | 115% | 99% | 105% | 
Cc1nn(-c2ccccc2)c2c1N=c1s/c(=C\c3ccc(C(F)(F)F)cc3)c(=O)n1CN2 | 97.9% | 16.2% | 93.4% | 51.2% | 91.5% | 68.3% | 138% | 96.9% | 40.4% | 
COc1cc(/C=C2\C(=O)Nc3ccc(Br)cc32)cc(OC)c1OC | 16.3% | 52.2% | 96.8% | 71.8% | 88.3% | 43% | 60.3% | 63% | 42.7% | 
c1ccc(Cc2nn3cc(-c4ccccc4)nc3s2)cc1 | 82.1% | 98.3% | 109% | 106% | 112% | 106% | 105% | 115% | 102% | 
O=C1c2ccccc2NC(n2sc3ccccc3c2=O)N1c1ccccc1 (stereo not given) | 87.4% | 101% | 110% | 98.5% | 103% | 96.5% | 101% | 106% | 95% | 
C=C1C(=O)O[C@H]2[C@H]1CC/C(COC(=O)NCCOCCOCC(=O)Nc1ccc(OC)c(C(N)=O)c1O)=C\CC[C@@]1(C)O[C@@H]21 | 7.91% (active) | 16% | 90.9% | 71% | 109% | 24.7% | 45.8% |  | 94.6% | 
COc1ccn2c(C(C)=O)cc(C(=O)c3ccc4c(c3)Sc3ccccc3N4)c2c1 | 5.07% (active) | 11.1% | 36.9% | 50.2% | 18.8% | 34.9% | -47.8% (active) | 41.9% | 12.7% | 
COc1ccc(C2CC(c3ccc(Nc4nc(Nc5ccc(F)cc5)nc(Nc5ccc(Cl)cc5)n4)cc3)=NN2C(C)=O)cc1 (stereo not given) | 107% | 90.8% | 104% | 99.3% | 107% | 40.4% | 128% | 108% | 85% | 
C=C1C(=O)O[C@H]2[C@H]1CC/C(COC(=O)CCSSCCC(=O)OC/C1=C/CC[C@@]3(C)O[C@H]3[C@H]3OC(=O)C(=C)[C@@H]3CC1)=C\CC[C@@]1(C)O[C@@H]21 | -14.1% (active) | -23.5% (active) | 17.7% | 29.9% | 89.9% | -49.6% (active) | -35.8% (active) | 7.57% (active) | 50.5% | 
CC(=O)CC[C@H]1C(=O)N[C@@H](C(C)C)C(=O)N[C@@H](Cc2cc(O)cc(F)c2)C(=O)N2CCC[C@H](N2)C(=O)O[C@H](/C(C)=C/C=C/C(=O)OC(C)(C)C)C/C=C/C=C/[C@H](O)[C@H](C)[C@H]1O | 16.7% | 37.1% | 88.6% | 56.6% | 48.8% | 43.8% | 54.2% | 55.9% | 77.7% | 
Cc1ccc(C(=O)N/N=C/c2cccc([N+](=O)[O-])c2)cn1 | 108% | 93% | 108% | 111% | 102% | 108% | 118% | 93.1% | 104% | 
COc1ccc(C(=O)n2nc(-c3ccccc3)nc2N)cc1OC | 80.6% | 92.1% | 96.7% | 90.9% | 80.8% | 73.5% | 94.5% | 92.1% | 96.5% | 
CC(C)(C)NC(=O)C(OC(=O)c1cccc(Cl)c1)c1ccc(Cl)cc1 (stereo not given) | 103% | 102% | 94.5% | 105% | 93.1% | 104% | 103% | 110% | 101% | 
Cc1ccc(/C=N\NC(=O)c2[nH]c3ccc(F)cc3c2-c2ccccc2)cc1 | 19.7% |  | 62.5% | 46.8% | 20.4% | 91.4% | -32.3% (active) | 16.7% |  | 16.6%
CC(=O)N1N=C(c2ccc(Nc3nc(Nc4ccc(F)cc4)nc(Nc4ccc(Cl)cc4)n3)cc2)CC1c1ccc(Cl)cc1 (stereo not given) | 102% | 82.7% | 95.1% | 94.2% | 97.2% | 66.1% | 123% | 95.8% | 91.1% | 
CCc1ccc(Oc2c(-c3ccc(OCc4ccc(Cl)cc4)cc3O)n[nH]c2C(F)(F)F)cc1 | 12.7% | 1.99% (active) | 85.9% | 16.5% | 27% | 22% | 0.589% (active) | 27.9% | 16.5% | 
Cc1ccc(S(=O)(=O)N/N=C/C2(c3ccccc3)CC2)cc1 | 101% | 96.9% | 109% | 98.8% | 110% | 116% | 111% | 102% | 107% | 
C=C1C(=O)O[C@H]2[C@H]1CC/C(COC(=O)CCC(=O)NCCOCCOCC(=O)Nc1ccc(OC)c(C(N)=O)c1O)=C\CC[C@@]1(C)O[C@@H]21 | 46.8% | 87% |  | 110% | 96.7% | 59.2% | 85% | 109% | 103% | 
O=C(O)CCC(=O)Nc1nnc(-c2ccccc2)s1 | 95.6% | 99.4% | 107% | 109% | 95.6% | 112% | 101% | 111% | 107% | 
CCN(CC)c1ccc(C2=NN(C(C)=O)C(c3cc(OC)c(OC)c(OC)c3)C2)cc1 (stereo not given) | -23.6% (active) | 2.54% (active) | 39% | 46.9% | 31.5% | -45.1% (active) | -64.8% (active) |  | -23.9% (active) | 
COc1cccc(Oc2ccccc2NC(=O)CNC(=O)c2cccc3ccccc23)c1 | 5.26% [5 µM] (active) | 21.8% [5 µM] | 41.8% [5 µM] | 42.2% [5 µM] | 42.2% [5 µM] | 27.6% [5 µM] | -23.7% [5 µM] (active) | 24.7% [5 µM] | 15.3% [5 µM] | 
O=[N+]([O-])c1ccccc1NCSc1ccc(Cl)cc1 | 65% |  | 114% | 108% | 109% | 123% | 109% | 99.7% |  | 95.5%
O=C(Nc1ccc(OS(=O)(=O)c2ccc(F)cc2)cc1)c1ccc(Cl)cc1 | 91.4% | 94.2% | 102% | 106% | 105% | 95.7% | 102% | 104% | 93.1% | 
O=c1ccn(Cc2cn(-c3c4ccccc4nc4ccccc34)nn2)c(=O)[nH]1 | 38.8% | 87.3% | 114% | 109% | 90.9% | 80.9% | 110% |  | 108% | 
CC(C)c1cc(C(C)C)c(S(=O)(=O)Oc2ccc(NC(=O)c3ccc(Cl)cc3)cc2)c(C(C)C)c1 | 25.9% | 16.4% | 86.4% | 39.6% | 78.2% | 47.1% | 31.6% | 39.5% | 35.6% | 

Source: PubChem BioAssay (NCI)
